Yeast superoxide: yeast age-related superoxide inhibition as caloric restriction mimetic. S. cerevisiae aged cells, superoxide DHE fluorescence; stronger effect = lower value. AID 2690. hit rate 0.18% among 330,000. superoxide response (% of plate mean), % at 10 µM;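 active = superoxide response under a set limit, about three screen SD below normal, cut at about 65% in these data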;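 also: yeast aged for seven days with compound at 30 °C before DHE staining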
dFosB activator: mouse delta FosB homodimer activation | P13346 | purified delta FosB, TAMRA-CDK5 oligo fluorescence polarization; percent of positive-control signal above neutral wells | activation, % at 25 µM | hit rate 0.99% among 340,000;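 active = mean activation above about 17%, with every replicate also reaching it, limit read from the data, passing the limit was not always enough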
Target sequence (P13346 whole entry, looked up): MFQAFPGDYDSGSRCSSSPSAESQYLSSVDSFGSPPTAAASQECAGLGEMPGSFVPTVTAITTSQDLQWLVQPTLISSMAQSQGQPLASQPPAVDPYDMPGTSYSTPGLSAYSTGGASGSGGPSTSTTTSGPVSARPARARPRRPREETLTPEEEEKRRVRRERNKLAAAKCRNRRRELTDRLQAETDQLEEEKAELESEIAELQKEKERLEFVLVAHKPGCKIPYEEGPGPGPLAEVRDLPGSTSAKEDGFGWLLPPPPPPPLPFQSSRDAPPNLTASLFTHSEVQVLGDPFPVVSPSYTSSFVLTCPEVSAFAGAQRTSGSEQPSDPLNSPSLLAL
UBC13 inh: blocks human UBC13 polyubiquitin chain formation; hit rate 0.47% among 330,000; AID 485273; P61088; inhibition, % at 20 µM; TR-FRET; in the data active = inhibition above about 45%, passing the limit was not always enough
Target sequence (P61088 whole entry, looked up): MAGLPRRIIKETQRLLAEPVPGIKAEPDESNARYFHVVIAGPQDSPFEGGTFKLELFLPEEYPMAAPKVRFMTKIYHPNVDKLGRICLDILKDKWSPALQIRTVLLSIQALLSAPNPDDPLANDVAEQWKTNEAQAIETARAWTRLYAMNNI
NALP1 inh: blocks the NALP1 inflammasome reconstituted in yeast; S. cerevisiae NALP1/ASC/caspase-1 growth, X-gal OD620, 72 h; hit rate 0.61% among 280,000; AID 2071; inhibition, % at 10 µM; in the data active = inhibition mostly above about 24%, no sharp cut-off; inactive = mostly below about 32%
GRIN3A LBD mod: modulators (binders) of human NR3A ligand-binding domain. AID 1259313. Tm shift relative to glycine control, % at 25 µM. hit rate 2.5% among 340,000. NR3A LBD differential scanning fluorimetry, Tm shift; 0% = protein alone, 100% = glycine-bound protein;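 active = melting temperature shift of at least 10% of the positive control shift, at one fixed dose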
Hits are given with their value; – = inactive; ? = inconclusive; · = not tested or not shown. Only some compounds are listed: those with a hit (about 4.3% of all), similar ones and a draw of the others.

SMILES	Yeast superoxide	dFosB activator	UBC13 inh	NALP1 inh	GRIN3A LBD mod
Cc1ccc2nc(N(CCN(C)C)C(=O)/C=C/c3cccs3)sc2c1	–	–	–	56	–
CCC(=O)N1CCN(CCN=CC2=C(O)CC(C)(C)CC2=O)CC1	–	–	–	–	12.7
CC1CC(=O)c2c(cc3c(-c4c(O)cc(O)c5c(O)c6c(cc45)OC(C)CC6=O)c(O)cc(O)c3c2O)O1 (stereo not given)	–	–	–	–	23.8
O=C(O)C1CC(O)CN1S(=O)(=O)c1ccc2ccccc2c1 (stereo not given)	–	–	–	·	–
Cc1cccc(C)c1Nc1nnc(SCC(=O)Nc2ncc(C(F)(F)F)cc2Cl)s1	–	–	–	–	12
CN(C)c1ccc(NC(=O)/C=C/c2ccccc2Cl)cc1	–	–	–	–	31
Cc1ccc(OCC(=O)N/N=C/c2cn[nH]c2-c2ccc(Cl)c(Cl)c2)cc1	–	–	–	–	–
N=c1c(C(=O)NCc2ccccc2)cc2c(=O)n3ccccc3nc2n1Cc1ccco1	–	–	–	–	–
O=C(C#Cc1ccccc1)c1ccco1	–	–	–	44	–
Cc1[nH]n(-c2ccc(Br)cc2)c(=O)c1C=Nc1ccc(S(=O)(=O)Nc2nccs2)cc1	–	–	–	–	27
COC(=O)CSc1nnc(CSc2nc(C)cc(C)n2)n1Cc1ccco1	–	–	–	–	14
O=C(c1ccc2nc[nH]c2c1)N1CCN(c2cccc(Cl)c2)CC1	–	–	–	–	–
COc1ccc(OC)c2sc(N(CCN(C)C)C(=O)/C=C/c3cccs3)nc12	–	40	–	–	–
C/C(CC(=O)Nc1cccc(Cl)c1Cl)=N\NC(=O)c1ccccc1C	–	–	–	–	–
CS(=O)(=O)N1CCN(c2ccccc2NC(=O)Nc2cccc(Cl)c2)CC1	–	–	–	–	12
COc1ccc2c(c1)CC/C(=C/c1ccco1)C2=O	–	–	–	–	–
CCN1CCN(C(=O)/C=C/c2ccc(C(C)C)cc2)CC1	–	–	–	·	–
Cc1c2cc[n+](CCN3CCCCC3)cc2c(C)c2c1[nH]c1ccc(O)cc12	·	89	·	·	–
COc1cccc(NC(=O)CN2C(=O)C3(OCCCO3)c3ccccc32)c1	–	–	–	–	11
Cc1cc(Br)cc(C)c1OCC(=O)NNC(=O)c1cccs1	–	–	–	–	13.1
C[C@H]1CN([C@@H](C)CO)C(=O)c2cccc(NC(=O)Nc3ccc(C(F)(F)F)cc3)c2O[C@H]1CN(C)C	–	–	–	·	–
COc1ccccc1C/C(N)=N/OC(=O)COc1cccc(C)c1	–	–	–	–	13
[NH-]c1ncnc2c1N=C[N+]2=CC=CCO	–	–	·	–	14
C/C(=N\NC(=O)c1ccc(C)cc1C)c1ccc2c(c1)Nc1ccccc1S2	–	–	–	–	12
Cc1ccc(N=c2ssnc2Cl)cc1	–	–	–	–	21.9
SMILES	Yeast superoxide	dFosB activator	UBC13 inh	NALP1 inh	GRIN3A LBD mod
O=C1C=C(N2CCCCC2)C2(CCCCC2)O1	–	–	–	–	–
Cc1[nH]c2ccccc2c1SCC(=O)NNC(=O)Nc1ccc(OC(F)(F)F)cc1	–	–	–	–	12
COc1cccc(-c2noc(C(C)n3nc(C)c([N+](=O)[O-])c3C)n2)c1 (stereo not given)	–	–	–	–	14
CCCOP(=O)(c1ccc(N(C)C)cc1)C(Nc1ccccc1)c1ccc(N(C)C)cc1 (stereo not given)	–	–	–	–	–
CCOc1cc(C=NN2CCCCCC2)ccc1O	·	–	·	·	–
COc1ccccc1C(=O)N/C(=C\c1cn(S(=O)(=O)N(C)C)c2ccccc12)C(=O)N1CCCC1	–	–	–	–	–
Cc1cccc(C(=O)N2CCc3cc(-c4csc(NC(=O)CN5CCCC5)n4)ccc32)c1	–	37	–	–	–
COc1ccc(NC(=O)c2cc(-c3cc(Cl)ccc3O)n[nH]2)c(OC)c1	–	–	–	–	30.8
Cc1onc(-c2ccccc2)c1C(=O)N1CCN(c2ccc([N+](=O)[O-])cc2)CC1	–	–	–	–	–
Cc1ccccc1NC(=S)N(C)Cc1cn(C)c2ccccc12	–	–	–	–	–
COc1ccc(N2CCN(S(=O)(=O)c3ccc(C(=O)NCc4ccco4)cc3)CC2)cc1	–	–	–	–	28
Cc1ccc(C)c(NC(=O)CN(C)C(=O)c2ccc(S(=O)(=O)N3CCCCCC3)cc2)c1	–	–	–	·	–
COc1ccc(NC(=O)COc2nsnc2N2CCOCC2)c(OC)c1	–	–	–	–	14
Cc1ccc2cc(/C=N/NC(=O)c3ccccc3[N+](=O)[O-])c(Cl)nc2c1	–	–	–	–	–
Cc1ccc(-n2c(SCC(=O)Nc3cc(S(=O)(=O)N4CCOCC4)ccc3Cl)nc3ccccc3c2=O)cc1	–	–	–	–	10
COc1ccc(C2NCCc3c2[nH]c2ccccc32)cc1CSc1nc2ccccc2s1 (stereo not given)	–	80	·	57	–
Oc1ccc(-c2nnc(-c3ccc(O)cc3)nn2)cc1	–	–	–	–	–
O=c1c(/C=N/Nc2ccccc2)c(Sc2nnnn2-c2ccccc2)nc2ccccn12	·	–	·	–	16
O=C(COC(=O)C1CCCC1)NCc1ccc(Cl)cc1	–	–	–	–	–
CCC(C)N(C(=O)COc1ccc(Cl)c2cccnc12)C1CCS(=O)(=O)C1 (stereo not given)	–	–	55.3	·	–
Clc1ccc(SCNc2ccccc2Cl)cc1	–	–	–	–	10.3
O=C(Nc1cccc(NC(=O)c2ccc(Cl)cc2Cl)c1)c1cccnc1	–	–	–	–	–
COc1ccc(-n2cc(CN(C)CCO)c(-c3cccc(F)c3)n2)cc1	–	–	–	24.4	–
Cc1ccc(C)c(N(CC(=O)Nc2ccc(-c3nc4ccc(C)cc4s3)cc2)S(C)(=O)=O)c1	–	–	–	–	23
CSCCC(NC(=O)c1ccc(Cl)cc1Cl)C(=O)N(C)Cc1nc2ccccc2c(=O)[nH]1 (stereo not given)	·	–	–	·	–
SMILES	Yeast superoxide	dFosB activator	UBC13 inh	NALP1 inh	GRIN3A LBD mod
CNS(=O)(=O)c1cccc(C(=O)OCC(=O)NC2CCCC(C)C2C)c1 (stereo not given)	–	–	–	·	–
COc1cc(NC(=O)COC(=O)/C=C/c2ccc(Cl)cc2Cl)cc(OC)c1	–	–	–	–	14
O=C(Nc1ccccc1Cl)Oc1ccc(Cl)cc1Cl	–	–	–	–	10
O=C(CSCc1ccc(Cl)cc1)NN=C1CCCC1	–	–	–	–	–
CC(=O)c1c(C(C)=O)c(C)n(-c2nc(-c3cccs3)c(C)s2)c1C	–	–	–	–	12
CC(NC(=O)c1ccc(Cl)c(Cl)c1)c1ccc(-c2ccccc2)cc1 (stereo not given)	–	–	–	–	16.4
Cc1ccc(NC(=O)c2cc3cccc([N+](=O)[O-])c3[nH]2)cc1	–	–	–	–	33.4
COc1cc(/C=C2/CCc3ccccc3C2=O)cc(OC)c1OC	–	–	–	–	–
COc1ccc(OC)c(/C=C/C(=O)N(C)CC(=O)Nc2ccc(N3CCOCC3)cc2)c1	–	–	–	·	–
CCc1ccc2c(c1)/C(=N/N(C)C(=S)NC)C(=O)N2	–	–	–	–	13.1
CN(CCCNC(=O)CCC(=O)N1CCOc2ccccc21)Cc1ccccc1	–	–	–	–	–
C=CCc1c(C)nc2cc(-c3ccc(C)cc3)[nH]n2c1=O	–	–	–	–	–
Cc1ccc(N=C2NC(=O)/C(=C/c3cn(C)c4ccccc34)S2)cc1C	–	?	·	–	32
O=C(CN1CCCC1)NCC12CC3CC(CC(C3)C1)C2	–	–	–	–	–

Compound activity deposited in PubChem by several laboratories.
